Test results from PubChem BioAssay AID1835 (Johns Hopkins Ion Channel Center, 2009).
The whole screen tested about 2,400 compounds, of which about 750 (31%) were called active.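 How the source made its calls: active means median signal gain over dofetilide-blocked control wells reaching their mean plus 3 SD, so readout 1 at least 0; inactive means the rest.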 The list shows a part of the results.

What follows are compounds tested against Voltage-gated inwardly rectifying potassium channel KCNH2 (Homo sapiens) (UniProt Q12809) (assay: modulators restoring hERG flux under dofetilide – cell-based, thallium flux, duplicate retest, dofetilide IC70, confirmation (AID 1835)). Conditions: hERG cell line, FluxOR thallium flux, dofetilide-blocked; at 10 µM; hits give high values.
Sequence of Voltage-gated inwardly rectifying potassium channel KCNH2 (Homo sapiens) (Q12809 whole entry, looked up): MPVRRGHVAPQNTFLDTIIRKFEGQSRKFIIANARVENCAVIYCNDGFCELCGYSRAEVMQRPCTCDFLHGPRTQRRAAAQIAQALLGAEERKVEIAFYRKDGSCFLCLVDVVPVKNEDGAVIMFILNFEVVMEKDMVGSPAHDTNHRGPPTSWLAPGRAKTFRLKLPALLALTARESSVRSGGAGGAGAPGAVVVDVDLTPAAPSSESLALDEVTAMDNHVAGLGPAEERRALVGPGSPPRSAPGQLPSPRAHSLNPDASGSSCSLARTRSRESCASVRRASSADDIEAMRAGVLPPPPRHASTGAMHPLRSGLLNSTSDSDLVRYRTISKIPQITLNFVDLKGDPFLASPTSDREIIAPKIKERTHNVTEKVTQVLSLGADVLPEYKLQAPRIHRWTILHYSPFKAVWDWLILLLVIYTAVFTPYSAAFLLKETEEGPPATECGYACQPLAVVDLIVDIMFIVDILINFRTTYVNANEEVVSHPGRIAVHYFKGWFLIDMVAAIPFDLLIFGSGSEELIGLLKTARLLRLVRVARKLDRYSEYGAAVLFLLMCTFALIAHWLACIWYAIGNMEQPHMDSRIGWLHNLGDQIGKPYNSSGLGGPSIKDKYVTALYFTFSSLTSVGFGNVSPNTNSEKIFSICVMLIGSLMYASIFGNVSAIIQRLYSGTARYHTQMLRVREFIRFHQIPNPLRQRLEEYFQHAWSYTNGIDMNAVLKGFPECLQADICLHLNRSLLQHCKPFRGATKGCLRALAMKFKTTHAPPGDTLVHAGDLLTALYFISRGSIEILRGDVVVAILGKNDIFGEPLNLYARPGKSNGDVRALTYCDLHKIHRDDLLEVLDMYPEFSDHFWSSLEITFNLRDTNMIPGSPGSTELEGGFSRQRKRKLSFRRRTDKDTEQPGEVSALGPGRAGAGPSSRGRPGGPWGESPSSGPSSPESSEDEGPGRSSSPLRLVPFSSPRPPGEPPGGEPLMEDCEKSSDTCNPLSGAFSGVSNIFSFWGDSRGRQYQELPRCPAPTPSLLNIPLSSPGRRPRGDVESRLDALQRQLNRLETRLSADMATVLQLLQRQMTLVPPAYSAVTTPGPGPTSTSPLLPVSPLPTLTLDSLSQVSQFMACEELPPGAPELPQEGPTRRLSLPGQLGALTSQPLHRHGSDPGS

Row | SMILES | activity increase over dofetilide control, less the hit threshold
1 | CC(C)(C)c1ccc(C(=O)NC(=S)N2CCCC2)cc1 | -6% (inactive)
2 | CN1C(=O)/C(=N\OC(=O)c2cccc3ccccc23)c2ccccc21 | 15% (active)
3 | CCOC(=O)c1sc2ncnc(NCC(c3cccs3)N(C)C)c2c1C (stereo not given) | 40% (active)
4 | COc1cccc2sc(Nc3nnc(-c4ccc(F)cc4)o3)nc12 | 83% (active)
5 | CN(C(=O)CCc1ccccc1)c1nnc(-c2ccncc2)s1 | -24% (inactive)
6 | COc1ccc(C(=O)NNC(=O)CSc2nnc(COc3ccccc3)n2C)cc1 | -24% (inactive)
7 | O=C(NC(=S)Nc1nc2c(s1)CSc1ccccc1-2)c1ccccc1 | 21% (active)
8 | CC1(OC(=O)C2CCCC2)C(=O)C=C2C=C(c3ccc(C#N)cc3)OC=C2C1=O (stereo not given) | -18% (inactive)
9 | CC(NC(=O)C1CCN(S(=O)(=O)c2cccc3cccnc23)CC1)c1ccccc1 (stereo not given) | -15% (inactive)
10 | COc1ccccc1NC(=S)N1CCCc2ccccc21 | -16% (inactive)
11 | N#Cc1c(-c2ccco2)c2c([nH]c1=S)CCCC2 | -9% (inactive)
12 | CCCCc1c(O)nc(SCC(=O)O)[nH]c1=O | -16% (inactive)
13 | COc1ccc(N2CCN(C(=O)c3ccc(-c4ccccc4)cc3)CC2)cc1 | -18% (inactive)
14 | COc1ccc(C(=O)CC(=O)C(=O)Nc2ccccc2OC)cc1 | 2% (active)
15 | CCc1ccc(NC(=S)NC(=O)c2c(-c3ccccc3Cl)noc2C)cc1 | -2% (inactive)
16 | COc1cccc(C=NCC(C)N=Cc2cccc(OC)c2O)c1O (stereo not given) | 7% (active)
17 | O=C(NC(=S)Nc1ccccc1)c1cc(-c2ccccc2)nc2ccccc12 | 8% (active)
18 | O=C(Nc1cccnc1)c1ccc(COc2cc(Cl)ccc2Cl)o1 | 0% (active)
19 | CSc1ccc(S(=O)(=O)N2CCC(C(=O)Nc3ccccc3C(F)(F)F)CC2)cc1 | -17% (inactive)
20 | Cc1ccc(C(C)NC(=S)NC2CCCCC2)cc1C (stereo not given) | -6% (inactive)
21 | COc1cc(Br)cc(C=Nc2cccc(C(F)(F)F)c2)c1O | -14% (inactive)
22 | O=C(NC(=S)N1CCCc2ccccc21)c1ccc(Br)cc1 | 32% (active)
23 | COC(=O)c1ccc(Cn2cnc3c(cnn3-c3ccc(Cl)cc3)c2=O)o1 | -2% (inactive)
24 | O=c1[nH]c2ccc(S(=O)(=O)NCc3ccccc3)cc2[nH]1 | -5% (inactive)
25 | CCn1c(SCC(=O)NC(=O)NCc2ccco2)nc2sc(C)c(C)c2c1=O | 18% (active)
26 | COc1ccccc1NC(=O)C1CCCN1C(=O)Nc1ccc(F)cc1 (stereo not given) | -14% (inactive)
27 | CC1(C)Cc2c(sc3[nH]c(=S)n(Cc4ccccc4)c(=O)c23)CO1 | -10% (inactive)
28 | CCOC(=O)c1c(NC(=S)NC)sc2c1CC(C)(C)SC2 | 79% (active)

Row | SMILES | activity increase over dofetilide control, less the hit threshold
29 | COc1ccc(-c2cn3nc(SCC(=O)NC4CCCCC4)ccc3n2)cc1 | -2% (inactive)
30 | Cc1ccccc1C(=O)NNC(=O)C(=O)Nc1cccc(Cl)c1C | 27% (active)
31 | O=C(COC(=O)c1cccs1)NCCN1C(=O)CSC1=O | -9% (inactive)
32 | CCC(NS(=O)(=O)c1ccc(OC)cc1)C(=O)O (stereo not given) | -13% (inactive)
33 | O=C(COc1ccccc1)NC(=S)Nc1ccc2c(c1)Cc1ccccc1-2 | -9% (inactive)
34 | COCCCn1c(=S)[nH]c2sc3c(c2c1=O)CCCC3 | 29% (active)
35 | O=C1C2C3C=CC(C4CC34)C2C(=O)N1/N=C/c1ccc(-c2ccc(F)cc2[N+](=O)[O-])o1 (stereo not given) | -1% (inactive)
36 | Cc1cc(Br)c(NC(=O)COC(=O)C2CC2C)c(Br)c1 (stereo not given) | -11% (inactive)
37 | COCc1cc(C)nc(OCC(=O)N/N=C/c2ccc(-c3cc([N+](=O)[O-])ccc3Cl)o2)c1C#N | -7% (inactive)
38 | Cc1ccc(/C(O)=C/C(=O)C(=O)NC23CC4CC(CC(C4)C2)C3)cc1 | 10% (active)
39 | NC(=O)CSc1nc2ccccc2c(=O)n1CCc1ccccc1 | -8% (inactive)
40 | CC(C)(C)c1ccc(C(=O)NC(=S)N2CCCCCC2)cc1 | 16% (active)
41 | COc1ccc(OC)c(NC(=O)C(=O)NNC(=O)c2cccs2)c1 | 8% (active)
42 | CCCNC(=O)CN1C(=O)NC(Cc2c[nH]c3ccccc23)C1=O (stereo not given) | -22% (inactive)
43 | CCn1c(O)c(N=NC(=O)CNC(=O)c2ccccc2F)c2ccccc21 | -7% (inactive)
44 | O=C(Nc1ccc(Cl)cc1Cl)c1n[nH]c(Cn2cncn2)n1 | -1% (inactive)
45 | O=C(Nc1cccc(N=Cc2cc(Cl)cc(Br)c2O)c1)c1ccco1 | 6% (active)
46 | C/C(=N/NC(=O)c1ccncc1)c1ccc2c(c1)OCO2 | -9% (inactive)
47 | CCCn1c(CC)nc([N+](=O)[O-])c1S(=O)(=O)c1ccccc1 | 3% (active)
48 | CN1CCN(C(=S)NC(=O)c2ccc(C(C)(C)C)cc2)CC1 | -15% (inactive)
49 | CNC(=O)COC(=O)c1cccc(S(=O)(=O)N2CCN(c3ccc(F)cc3)CC2)c1 | -20% (inactive)
50 | Cc1ccccc1NC(=O)CSc1ccsc1[N+](=O)[O-] | -6% (inactive)
51 | FC(F)(F)c1cnc2c(c1)[nH]c(=S)n2-c1ccc(Cl)cc1 | 21% (active)
52 | CCOC(=O)c1cccc(C(=O)Nc2nc3ccc(OC)cc3s2)n1 | -14% (inactive)
53 | CCC(=O)Nc1cc(-c2nnc(OC)c3ccccc23)ccc1N1CCOCC1 | -1% (inactive)
54 | COc1ccc(-c2nc(=S)c3c([nH]2)Oc2ccc(C)cc2C3)cc1O | -22% (inactive)
55 | Fc1ccc2nc(Nc3nc4c(F)cc(F)cc4s3)sc2c1 | 4% (active)
